A collection of fitness landscapes (doi:10.1016/j.celrep.2020.107928)
Over roughly 81,000 sequences, “one-hybrid fitness for binding parS DNA” has its median near -0.17; the highest 2% begin near 0.51. Many of the other results were omitted from the sample, so the highest values are more common in it than they were.

B1: Caulobacter ParB omega fusion; a variant is named by its letters at X, in order, B8GW30 (parent)
chain: MESVVVGEPGMSEGRRGLGRGLSALLGEVDAAPAQAPGEQLGGSREAPIEILQRNPDQPRRTFREEDLEDLSNSIREKGVLQPILVRPSPDTAGEYQIVAGERAWRAAQRAGLKTVPIMVRELDDLAVLEIGIIENVQRADLNVLEEALSYKVLMEKFERTQENIAQTIGKSXSHVANXMRLLXLPDEVQSYLVSGELTAXHARAIAAAADPVALAKQIIEGGLSVRETEALARKAPNLSAGKSKGGRPPRVKDTDTQALESDLSSVLGLDVSIDHRGSTGTLTITYATLEQLDDLCNRLTRGI

Variants of: B1
Test: one-hybrid fitness for binding parS DNA (scaled: cognate 1, non-cognate 0); higher = stronger binding
Details: with parS DNA site
Method in brief: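 Selection: bacterial one-hybrid in E. coli USO, HIS3 reporter with the site 19 bp from the promoter, 48 hours at 37°C on M9-minus-histidine plus 0.1 mM IPTG and 5 mM 3-AT. Libraries were Caulobacter ParB with four randomised specificity codons, sequenced on Illumina before and after selection. Fitness is the rescaled log change in variant-to-wild-type read ratio, anchored to the cognate and non-cognate sites.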

Row | Variant | one-hybrid fitness for binding parS DNA
1 | RVIQ | ≤ 0.2
2 | RVIT | 0.703
3 | RVPT | 0.529
4 | RVIF | ≤ 0.2
5 | RVPK | ≤ 0.2
6 | RVPM | ≤ 0.2
7 | CFTG | ≤ 0.2
8 | TTVP | ≤ 0.2
9 | PCIV | ≤ 0.2
10 | RNDA | 0.354
11 | RNQA | 0.489
12 | RNVA | 0.312
13 | RNRA | 0.534
14 | RNNA | 0.529
15 | RNYA | 0.467
16 | RNSA | 0.495
17 | RNWA | 0.294
18 | RNKA | 0.541
19 | CRFC | ≤ 0.2
20 | AKST | ≤ 0.2
21 | DDYL | ≤ 0.2
22 | DYFD | ≤ 0.2
23 | RYQR | ≤ 0.2
24 | QVQY | ≤ 0.2
25 | RMTI | ≤ 0.2
26 | KKRY | ≤ 0.2

Row | Variant | one-hybrid fitness for binding parS DNA
27 | IVRC | ≤ 0.2
28 | DLVM | ≤ 0.2
29 | RNDK | ≤ 0.2
30 | RNDG | 0.679
31 | RNNN | 0.385
32 | RNNH | ≤ 0.2
33 | RNDM | ≤ 0.2
34 | RNNG | 0.948
35 | LLYC | ≤ 0.2
36 | DVVM | ≤ 0.2
37 | PAYG | ≤ 0.2
38 | PDSP | ≤ 0.2
39 | THIF | ≤ 0.2
40 | ESHS | ≤ 0.2
41 | VADN | ≤ 0.2
42 | RKHD | ≤ 0.2
43 | RFHP | ≤ 0.2
44 | RPHS | ≤ 0.2
45 | RMHD | ≤ 0.2
46 | RFHH | ≤ 0.2
47 | RCHD | ≤ 0.2
48 | RKHS | 0.832
49 | RKHN | 0.375
50 | RCHS | 0.953
51 | RMHN | 0.482
52 | RMHS | 0.979

Row | Variant | one-hybrid fitness for binding parS DNA
53 | RFHS | 0.996
54 | SNSI | ≤ 0.2
55 | KYKR | ≤ 0.2
56 | WCAL | ≤ 0.2
57 | YGRT | ≤ 0.2
58 | RSHH | ≤ 0.2
59 | RAHN | 0.481
60 | RAHD | ≤ 0.2
61 | RSHP | ≤ 0.2
62 | RSHS | 1
63 | RAHS | 0.985
64 | WEGR | ≤ 0.2
65 | ADSS | ≤ 0.2
66 | ALSE | ≤ 0.2
67 | KLGY | ≤ 0.2
68 | RVAN | 0.452
69 | RVFN | 0.399
70 | RVAS | 1.01
71 | RVAH | 0.225
72 | RVFD | ≤ 0.2
73 | RVFS | 1.03
74 | PPTK | ≤ 0.2
75 | IPLI | ≤ 0.2
76 | QGDC | ≤ 0.2
77 | PYSF | ≤ 0.2
78 | RMYW | 0.216

Row | Variant | one-hybrid fitness for binding parS DNA
79 | RMRW | 0.586
80 | RMDW | ≤ 0.2
81 | RMKW | 0.694
82 | RCKW | 0.367
83 | RMVW | 0.23
84 | MALS | ≤ 0.2
85 | IADM | ≤ 0.2
86 | HDPK | ≤ 0.2
87 | FDHR | ≤ 0.2
88 | TTAR | ≤ 0.2
89 | QWPT | ≤ 0.2
90 | QFYR | ≤ 0.2
91 | VGKG | ≤ 0.2
92 | ATYA | ≤ 0.2
93 | DTRA | ≤ 0.2
94 | NTRA | ≤ 0.2
95 | DTYA | ≤ 0.2
96 | RTRA | 0.794
97 | RTYA | 0.606
98 | NWKG | ≤ 0.2
99 | RVDE | ≤ 0.2
100 | TNYG | ≤ 0.2
101 | PHTE | ≤ 0.2
102 | MVER | ≤ 0.2
103 | GAIS | ≤ 0.2
104 | VHEV | ≤ 0.2

Row | Variant | one-hybrid fitness for binding parS DNA
105 | RDYG | ≤ 0.2
106 | RCRG | 0.927
107 | RCYG | 1.04
108 | RPRG | ≤ 0.2
109 | RERG | 0.388
110 | RDRG | ≤ 0.2
111 | RSRG | 0.965
112 | RPYG | ≤ 0.2
113 | RSRR | ≤ 0.2
114 | EMQT | ≤ 0.2
115 | RTTM | 0.316
116 | HGTT | ≤ 0.2
117 | LGRI | ≤ 0.2
118 | DCMT | ≤ 0.2
119 | VQTR | ≤ 0.2
120 | RYGK | ≤ 0.2
121 | RYYK | ≤ 0.2
122 | RYWD | ≤ 0.2
123 | RYCT | 0.852
124 | RYCK | ≤ 0.2
125 | RYYF | 0.22
126 | RYYT | 0.876
127 | RYCQ | ≤ 0.2
128 | RYWP | ≤ 0.2
129 | RYWT | 0.787
130 | RYGY | 0.42

Row | Variant | one-hybrid fitness for binding parS DNA
131 | RYGT | 0.853
132 | TIPF | ≤ 0.2
133 | GWDS | ≤ 0.2
134 | DNAI | ≤ 0.2
135 | LTPR | ≤ 0.2
136 | DAHI | ≤ 0.2
137 | KFDS | ≤ 0.2
138 | TQIL | ≤ 0.2
139 | VNDP | 0.246
140 | RYNE | ≤ 0.2
141 | RYNQ | ≤ 0.2
142 | RYSQ | ≤ 0.2
143 | RYST | 0.862
144 | RYLT | 0.911
145 | RYSM | 0.302
146 | RYRF | ≤ 0.2
147 | RYLN | 0.396
148 | RYRQ | ≤ 0.2
149 | RYNT | 0.819
150 | RYLP | ≤ 0.2
151 | RYRT | 0.737
152 | DRTC | ≤ 0.2
153 | SSMT | ≤ 0.2
